Compounds without any hit were thinned out: in the full panel of roughly 83,000, 20% have a hit.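 Single-concentration screen, 48 h exposure, 96-well plates. Endpoint: percent growth. Below 10 = active.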 The source made the active and inactive calls.
Key:
Experiment in all cases: NCI-60 one-dose screen, 48 h (100 = growth as untreated, 0 = no growth, -100 = all killed)
SK-MEL-2 melanoma = settings: 10 µM
EKVX NSCLC = settings: 10 µM
SN12C renal = settings: 10 µM
TK-10 renal = settings: 10 µM unless noted
ACHN renal = settings: 10 µM
CAKI-1 renal = settings: 10 µM
A498 renal = settings: 10 µM
SR leukemia = settings: 10 µM
RPMI-8226 leukemia = settings: 10 µM
OVCAR-5 ovarian = settings: 10 µM
OVCAR-4 ovarian = settings: 10 µM
SK-OV-3 ovarian = settings: 10 µM
IGROV1 ovarian = settings: 10 µM
OVCAR-3 ovarian = settings: 10 µM
NCI/ADR-RES ovarian = settings: 10 µM
UO-31 renal = settings: 10 µM
CCRF-CEM leukemia = settings: 10 µM
MOLT-4 leukemia = settings: 10 µM
OVCAR-8 ovarian = settings: 10 µM
HS 578T breast = settings: 10 µM

Measured: growth

Cc1ccc(C(=O)c2ccccc2)c(C)c1
inactive: SK-MEL-2 melanoma 108% | EKVX NSCLC 105% | SN12C renal 99.2% | TK-10 renal 109% | ACHN renal 103% | CAKI-1 renal 121% | A498 renal 104% | SR leukemia 127% | RPMI-8226 leukemia 98% | OVCAR-5 ovarian 95.3% | OVCAR-4 ovarian 103% | SK-OV-3 ovarian 99.2% | IGROV1 ovarian 101% | OVCAR-3 ovarian 112% | NCI/ADR-RES ovarian 99.7%

CC1CC(O)C2C3(C)CCCC2(COC3=O)C12CCC1(CCOC1=O)O2 (configuration not stated)
inactive: SK-MEL-2 melanoma 117% | SN12C renal 113% | UO-31 renal 93.3% | TK-10 renal 114% | ACHN renal 108% | CAKI-1 renal 94.7% | A498 renal 71% | CCRF-CEM leukemia 104% | MOLT-4 leukemia 114% | SR leukemia 114% | RPMI-8226 leukemia 117% | OVCAR-8 ovarian 127% | OVCAR-5 ovarian 104% | OVCAR-4 ovarian 103% | SK-OV-3 ovarian 105% | IGROV1 ovarian 113% | OVCAR-3 ovarian 110% | HS 578T breast 99% | NCI/ADR-RES ovarian 111%

O=C(c1ccc(O)cc1)c1ccc(O)cc1
inactive: SK-MEL-2 melanoma 101% | SN12C renal 109% | UO-31 renal 85% | TK-10 renal 95% | ACHN renal 107% | CAKI-1 renal 110% | A498 renal 73.9% | CCRF-CEM leukemia 106% | MOLT-4 leukemia 102% | SR leukemia 88.7% | RPMI-8226 leukemia 107% | OVCAR-8 ovarian 99.9% | OVCAR-5 ovarian 105% | SK-OV-3 ovarian 114% | IGROV1 ovarian 108% | OVCAR-3 ovarian 111% | NCI/ADR-RES ovarian 110%

CC1(O)OC(COc2ccc(Cl)cc2)COC1O (configuration not stated)
inactive: SK-MEL-2 melanoma 126% | EKVX NSCLC 94.7% | SN12C renal 101% | TK-10 renal 108% | ACHN renal 103% | A498 renal 100% | CCRF-CEM leukemia 98.7% | MOLT-4 leukemia 60.9% | RPMI-8226 leukemia 109% | OVCAR-8 ovarian 100% | OVCAR-5 ovarian 111% | OVCAR-4 ovarian 99.1% | SK-OV-3 ovarian 116% | IGROV1 ovarian 113% | OVCAR-3 ovarian 116% | HS 578T breast 95.5% | NCI/ADR-RES ovarian 103%

CC(=Nc1ccccc1)C1=C(O)C(Cc2cccc(F)c2)NC1=O (configuration not stated)
active: A498 renal 0.117% | CCRF-CEM leukemia 6.2% | MOLT-4 leukemia -12.4% | SR leukemia 0.385% | RPMI-8226 leukemia 9.85% | OVCAR-8 ovarian 1.8% | SK-OV-3 ovarian 4.34% | OVCAR-3 ovarian -36.1% | NCI/ADR-RES ovarian 7.11%
inactive: SK-MEL-2 melanoma 13.1% | SN12C renal 29.7% | UO-31 renal 35.9% | TK-10 renal 44.4% | ACHN renal 26.4% | CAKI-1 renal 37.2% | OVCAR-5 ovarian 25.6% | OVCAR-4 ovarian 36.4% | IGROV1 ovarian 13.8%

CC1(C(=O)O)NC(C(=O)O)Cc2c1[nH]c1ccccc21 (configuration not stated)
inactive: SK-MEL-2 melanoma 93.7% | SN12C renal 95.8% | UO-31 renal 79.5% | TK-10 renal 108% | ACHN renal 102% | CAKI-1 renal 96.5% | A498 renal 91.8% | CCRF-CEM leukemia 82.8% | MOLT-4 leukemia 88.8% | SR leukemia 92.8% | RPMI-8226 leukemia 95.4% | OVCAR-8 ovarian 104% | OVCAR-5 ovarian 101% | OVCAR-4 ovarian 105% | SK-OV-3 ovarian 92.7% | IGROV1 ovarian 107% | OVCAR-3 ovarian 112% | HS 578T breast 109% | NCI/ADR-RES ovarian 104%

CN(C)CCC(=O)c1ccc(O)cc1
inactive: SK-MEL-2 melanoma 107% | EKVX NSCLC 107% | UO-31 renal 87.2% | TK-10 renal 106% | ACHN renal 114% | CAKI-1 renal 97.1% | A498 renal 99.4% | CCRF-CEM leukemia 109% | MOLT-4 leukemia 113% | SR leukemia 105% | RPMI-8226 leukemia 89.6% | OVCAR-8 ovarian 102% | OVCAR-5 ovarian 115% | OVCAR-4 ovarian 108% | SK-OV-3 ovarian 110% | IGROV1 ovarian 113% | OVCAR-3 ovarian 97.4% | HS 578T breast 112% | NCI/ADR-RES ovarian 106%

c1ccc(/C(=N\N=C(/c2ccccc2)c2cccs2)c2cccs2)cc1
inactive: SK-MEL-2 melanoma 89.1% | EKVX NSCLC 98% | UO-31 renal 71.2% | TK-10 renal 104% | ACHN renal 89.8% | CAKI-1 renal 89.9% | A498 renal 102% | MOLT-4 leukemia 91.9% | SR leukemia 87.3% | OVCAR-8 ovarian 95% | OVCAR-5 ovarian 98.5% | OVCAR-4 ovarian 97.1% | SK-OV-3 ovarian 105% | IGROV1 ovarian 105% | OVCAR-3 ovarian 99.7% | HS 578T breast 105% | NCI/ADR-RES ovarian 102%

CC(C)CCCC(=O)O
inactive: SK-MEL-2 melanoma 102% | SN12C renal 106% | UO-31 renal 95.4% | TK-10 renal 105% | ACHN renal 104% | CAKI-1 renal 105% | A498 renal 86.8% | CCRF-CEM leukemia 101% | MOLT-4 leukemia 119% | SR leukemia 89.4% | RPMI-8226 leukemia 105% | OVCAR-8 ovarian 114% | OVCAR-5 ovarian 100% | OVCAR-4 ovarian 96.8% | SK-OV-3 ovarian 108% | IGROV1 ovarian 104% | OVCAR-3 ovarian 114% | HS 578T breast 103% | NCI/ADR-RES ovarian 109%

Clc1ccc(-c2nnc(-c3cccc4ccccc34)o2)cc1
inactive: SK-MEL-2 melanoma 96.4% | EKVX NSCLC 34% | UO-31 renal 41.4% | TK-10 renal 95.3% | ACHN renal 90% | CAKI-1 renal 81.6% | MOLT-4 leukemia 104% | SR leukemia 85.5% | RPMI-8226 leukemia 101% | OVCAR-8 ovarian 94.7% | OVCAR-5 ovarian 93.3% | OVCAR-4 ovarian 84.1% | SK-OV-3 ovarian 91.6% | IGROV1 ovarian 69.2% | OVCAR-3 ovarian 103% | HS 578T breast 103% | NCI/ADR-RES ovarian 95.6%

Cc1ccc(C(O)C2CC2)cc1 (configuration not stated)
inactive: SK-MEL-2 melanoma 104% | SN12C renal 102% | UO-31 renal 88.5% | TK-10 renal 116% | ACHN renal 104% | CAKI-1 renal 91.9% | A498 renal 87.5% | CCRF-CEM leukemia 91.7% | MOLT-4 leukemia 100% | SR leukemia 91.7% | RPMI-8226 leukemia 99.3% | OVCAR-8 ovarian 94.1% | OVCAR-5 ovarian 94% | OVCAR-4 ovarian 105% | SK-OV-3 ovarian 106% | IGROV1 ovarian 96.8% | OVCAR-3 ovarian 106% | HS 578T breast 104% | NCI/ADR-RES ovarian 107%

CC(C)NC(=O)OCc1c(COC(=O)NC(C)C)c(-c2ccc(Cl)c(Cl)c2)n2c1SCC2
inactive: SK-MEL-2 melanoma 37.8% | EKVX NSCLC 62.4% | SN12C renal 36.4% | ACHN renal 18.1% | CCRF-CEM leukemia 24.9% | MOLT-4 leukemia 17.1% | RPMI-8226 leukemia 36% | OVCAR-8 ovarian 44.7% | OVCAR-4 ovarian 38.2% | SK-OV-3 ovarian 21.9% | OVCAR-3 ovarian 47.2% | HS 578T breast 36.3% | NCI/ADR-RES ovarian 38.2%
active: TK-10 renal 6.38% | CAKI-1 renal -11.5% | OVCAR-5 ovarian -15.6% | IGROV1 ovarian 3.1%

CC(C)=NNC(N)=S
inactive: SK-MEL-2 melanoma 112% | SN12C renal 74.4% | UO-31 renal 79.3% | TK-10 renal 113% | ACHN renal 88.3% | CAKI-1 renal 83.3% | A498 renal 97.8% | CCRF-CEM leukemia 44.2% | MOLT-4 leukemia 60.4% | SR leukemia 86.7% | RPMI-8226 leukemia 67.8% | OVCAR-8 ovarian 72.4% | OVCAR-5 ovarian 89% | OVCAR-4 ovarian 59.4% | SK-OV-3 ovarian 115% | OVCAR-3 ovarian 37.2% | HS 578T breast 84.3% | NCI/ADR-RES ovarian 47.3%

Clc1ccc(-c2n[nH]c3c2Cc2ccccc2-3)cc1Cl
inactive: SK-MEL-2 melanoma 99.6% | EKVX NSCLC 86.3% | SN12C renal 94.1% | TK-10 renal 101% | ACHN renal 100% | A498 renal 110% | CCRF-CEM leukemia 89.2% | MOLT-4 leukemia 91.4% | SR leukemia 112% | RPMI-8226 leukemia 57.9% | OVCAR-8 ovarian 110% | OVCAR-5 ovarian 111% | OVCAR-4 ovarian 99.9% | SK-OV-3 ovarian 99.4% | IGROV1 ovarian 63% | OVCAR-3 ovarian 110% | NCI/ADR-RES ovarian 95.1%

Cc1ccc(C(=O)NC2c3ccccc3Oc3ccccc32)cc1
inactive: SK-MEL-2 melanoma 66.4% | EKVX NSCLC 64.6% | UO-31 renal 34.4% | TK-10 renal 54.4% | ACHN renal 40% | CAKI-1 renal 64.9% | A498 renal 43.5% | CCRF-CEM leukemia 56.7% | MOLT-4 leukemia 45.5% | SR leukemia 26.6% | RPMI-8226 leukemia 78.9% | OVCAR-8 ovarian 48.6% | OVCAR-5 ovarian 80.6% | OVCAR-4 ovarian 64.7% | SK-OV-3 ovarian 48.3% | IGROV1 ovarian 50.8% | OVCAR-3 ovarian 31.6% | HS 578T breast 46.5% | NCI/ADR-RES ovarian 55%
